In PubChem BioAssay (Tox21):
The source made the active and inactive calls. Calls come from the whole dose curve; as a rule, active = well fitted curve in the direction sought with a large enough effect in the repeat runs; inconclusive = weak or mixed curves; inactive = flat fitted curve, though single readings scatter.

Assay: qHTS assay to test for compound auto fluorescence at 590 nm (red) in HEK293 cells (AID 720679)
Details: red autofluorescence 540/590 nm; series mostly up to 91.3 µM
Description: National Center for Advancing Translational Sciences [NCATS]
NIH Chemical Genomics Center [NCGC]
U.S. Environmental Protection Agency [EPA]
National Institutes of Environmental Health Sciences [NIEHS]
National Toxicology Program [NTP]
U.S. Food and Drug Administration [FDA]
Compound auto fluorescence often interferes with screening of the compound library against various biological targets and signaling pathways. Some of these compounds may have fluorophoric properties. Such properties may interfere with the assay outputs resulting in false positives and/or negatives. To decrease such complications and ensure the compound activities are relevant in terms of biological response, the Tox21 10K compound library was screened for auto fluorescence.
From the fluorophores used as reporter signals in our screening assays, the auto fluorescence equivalencies of compounds against three fluorophores have been evaluated: Triamterene, Fluorescein and Rose Bengal sodium for blue, green and red fluorescence, respectively. The fluorescence intensities were measured using Excitation/Emission wavelengths at 405/460nm, 485/535nm and 540/590nm for blue, green and red labels, respectively. This assay includes the red fluorescence data.
Tox21 Assay Protocol Summary:
2,000 HEK293 cells in 5 uL of culture medium containing 10% dialyzed FBS per well were dispensed into black wall/clear bottom 1536-well plates using a Multidrop Combi Dispenser (Thermo Scientific). The assay plates were incubated for 4-5 hr at 37C to allow cell attachment to the well bottom, followed by the transfer of 23 nL compound or DMSO vehicle by a pintool work station (Kalypsys, San Diego, CA). After the assay plates were incubated overnight at 37C and 5% CO2, fluorescence intensities in the assay plates were measured by an Envision (PerkinElmer, Shelton, CT) plate reader using three labels for measuring blue, green and red fluorescence at […] 460, 535 and 590nm respectively.

SMILES | outcome
CC(C)=CCl | inactive
COC(=O)CCCC(=O)OC | inactive
CC(C)(C)c1cc(Cc2cc(C(C)(C)C)c(O)c(C(C)(C)C)c2)cc(C(C)(C)C)c1O | inactive
CCOCCOCCOCCO | inactive
CN(C)c1ccc(O)c2c1C[C@H]1C[C@H]3[C@H](N(C)C)C(=O)C(C(N)=O)=C(O)[C@@]3(O)C(=O)C1=C2O | inactive
C=CC(=O)OCCC(=O)O | inactive
c1ccc2c(c1)Cc1ccccc1-2 | inactive
CC(=O)OCc1ccccc1 | inactive
CCCOC(=O)c1ccccc1 | inactive
COc1ccc(N)c(C)c1 | inactive
COC(=O)c1cccnc1 | inactive
CN/C(=C\[N+](=O)[O-])NCCSCc1csc(CN(C)C)n1 | inactive
CCCCCC(=O)O | inactive
COc1ccc(C)cc1N | inactive
CC(C)OC(=O)COc1ccc(Cl)cc1Cl | inactive
N#Cc1ccccc1 | inactive
CCCCCCCCCCCC(=O)OC | inactive
CN(C)c1ccc(Cc2ccc(N(C)C)cc2)cc1 | inactive
C=Cc1ccc(C)cc1 | inactive
CCCCOC(=O)c1ccc(N)cc1 | inactive

SMILES | outcome
CC(C)(C#N)c1cc(Cn2cncn2)cc(C(C)(C)C#N)c1 | inactive
O=C1CCCC1 | inactive
O=C1c2ccccc2CCc2ccccc21 | inactive
COc1ccc([N+](=O)[O-])cc1N | inactive
CCCCCCO | inactive
CN(C)CCOC(=O)COc1ccc(Cl)cc1 | inactive
CC(C)OP(=O)(CP(=O)(OC(C)C)OC(C)C)OC(C)C | inactive
C=CC[N+](C)(C)CC=C | inactive
CC(CCO)CC(C)(C)C (stereo not given) | inactive
CNC(=S)N(C)C | inactive
CC(=O)c1ccc(O)cc1 | inactive
CC(=O)OCCOC(C)=O | inactive
O=[N+]([O-])c1ccc2nc[nH]c2c1 | inactive
CC(C)CC(=O)CC(C)CC(C)C (stereo not given) | inactive
Nc1ccc(Cl)c(N)c1 | inactive
O=S(=O)(O)c1ccccc1 | inactive
C=C(C)CNCC | inactive
NCCCCCCN | inactive
Brc1ccc(Br)c(Br)c1 | inactive
C=C(C)[C@H]1CC=C(C)C(=O)C1 | inactive
